In PubChem BioAssay (NCATS):
Inconclusive results are not listed. A call without a number means that no potency is given here. Activity calls are given as the source filed them. The call rests on the fitted dose curve; in most records, active means well fitted inhibition curve with a large enough effect; inconclusive means small, poorly fitted or top-dose-only effect; inactive means flat fitted curve, though single readings scatter.

Tests used:
[1] = qHTS for identification of novel therapeutic agents for treatment of microphthalmiaassociated transcription factor (MiT) renal cell carcinoma (RCC) (AID 1963991); details: CellTiter-Glo, 48 h, stronger effect = lower value
Method in brief: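 UOK109/UOK124/UOK145 (TFE3 fusions, three partners); 500 cells/well; MIPE v4.0, 1912 cpds, 11 conc.; 48 h, 37 C; CellTiter-Glo, 15 min RT; lum. Norm.: DMSO 100%, empty 0%.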

[2] = qHTS profiling for inhibitors of Plasmodium falciparum proliferation (AID 504749); further: nearly all actives have a fitted effect of over 60% in size; further: potency means the concentration at half of the fitted maximal effect; details: P. falciparum in erythrocytes, SYBR Green DNA, 72 h
Method in brief: (§1)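 SYBR Green fluorescence of parasite DNA, read after lysis and overnight dark incubation, measured growth over 72 h in erythrocyte culture at 0.3% parasitemia and 2.5% hematocrit. Data normalised to DMSO and 0.29 uM artemisinin, with plate-drift correction.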

3D7 = assay: as above; details: P. falciparum in erythrocytes, SYBR Green DNA, 72 h; series mostly up to 28.7 µM
Method in brief: as §1

7G8 = assay: as above; details: P. falciparum in erythrocytes, SYBR Green DNA, 72 h; series mostly up to 28.7 µM
Method in brief: as §1

AA1029 = assay: as above; details: P. falciparum in erythrocytes, SYBR Green DNA, 72 h; series mostly up to 28.7 µM
Method in brief: as §1

AS120 = assay: as above; details: P. falciparum in erythrocytes, SYBR Green DNA, 72 h; series mostly up to 28.7 µM
Method in brief: as §1

ATS189 = assay: as above; details: P. falciparum in erythrocytes, SYBR Green DNA, 72 h; series mostly up to 28.7 µM
Method in brief: as §1

ATS95 = assay: as above; details: P. falciparum in erythrocytes, SYBR Green DNA, 72 h; series mostly up to 28.7 µM
Method in brief: as §1

C2A = assay: as above; details: P. falciparum in erythrocytes, SYBR Green DNA, 72 h; series mostly up to 28.7 µM
Method in brief: as §1

CP185 = assay: as above; details: P. falciparum in erythrocytes, SYBR Green DNA, 72 h; series mostly up to 28.7 µM
Method in brief: as §1

[3] = TFE3-RCC UOK109 viability, measured here: UOK109 Z-AUC
[4] = TFE3-RCC viability, measured here: UOK124 Z-AUC
[5] = TFE3-RCC viability, measured here: UOK145 Z-AUC
[6] = at 28.7 µM (top of the series), parasite line A
[7] = at 28.7 µM (top of the series), parasite line B
[8] = at 12.8 µM (top of the series), parasite line A
[9] = at 12.8 µM (top of the series), parasite line B

## Cc1cc(C(C)(C)C)c(O)c(C)c1CC1=NCCN1
[1]; [3]
  z-score: 0.384
[1]; [4]
  z-score: 0.625
[1]; [5]
  z-score: 1.63
[2]; [6]
  activity, negative = inhibition: -4.77% (inactive)
[2]; [7]
  activity, negative = inhibition: -3.69% (inactive)
3D7
  Potency: inactive
7G8
  Potency: inactive
AA1029
  Potency: inactive
AS120
  Potency: inactive
ATS189
  Potency: inactive
ATS95
  Potency: inactive
C2A
  Potency: inactive
CP185
  Potency: inactive

## CC(C)Cc1ccc(C(C)C(=O)O)cc1 (stereo not given)
[1]; [3]
  z-score: 0.767
[1]; [4]
  z-score: 0.849
[1]; [5]
  z-score: 0.507
[2]; [6]
  activity, negative = inhibition: 5.92% (inactive)
[2]; [7]
  activity, negative = inhibition: 6.46% (inactive)
3D7
  Potency: inactive
7G8
  Potency: inactive
AA1029
  Potency: inactive
AS120
  Potency: inactive
ATS189
  Potency: inactive
ATS95
  Potency: inactive
C2A
  Potency: inactive
CP185
  Potency: inactive

## COc1cc2c(c(OC)c1OC)-c1ccc(OC)c(=O)cc1[C@@H](NC(C)=O)CC2
[2]; [6]
  activity, negative = inhibition: -2.78% (inactive)
[2]; [7]
  activity, negative = inhibition: 6.74% (inactive)
3D7
  Potency: inactive
7G8
  Potency: inactive
AA1029
  Potency: inactive
AS120
  Potency: inactive
ATS189
  Potency: inactive
ATS95
  Potency: inactive
C2A
  Potency: inactive
CP185
  Potency: inactive

## Cn1cnc2c1c(=O)[nH]c(=O)n2C
[2]; [6]
  activity, negative = inhibition: 1.87% (inactive)
[2]; [7]
  activity, negative = inhibition: -0.248% (inactive)
3D7
  Potency: inactive
7G8
  Potency: inactive
AA1029
  Potency: inactive
AS120
  Potency: inactive
ATS189
  Potency: inactive
ATS95
  Potency: inactive
C2A
  Potency: inactive
CP185
  Potency: inactive

## CN1C(C(=O)Nc2ccccn2)=C(O)c2ccccc2S1(=O)=O
[2]; [8]
  activity, negative = inhibition: -3.72% (inactive)
[2]; [9]
  activity, negative = inhibition: -0.0614% (inactive)
3D7
  Potency: inactive
7G8
  Potency: inactive
AA1029
  Potency: inactive
AS120
  Potency: inactive
ATS189
  Potency: inactive
ATS95
  Potency: inactive
C2A
  Potency: inactive
CP185
  Potency: inactive

## NCCc1cnc[nH]1
[1]; [3]
  z-score: -0.102
[1]; [4]
  z-score: 0.743
[1]; [5]
  z-score: 0.389
[2]; [6]
  activity, negative = inhibition: 7.72% (inactive)
[2]; [7]
  activity, negative = inhibition: 10.7% (inactive)
7G8
  Potency: inactive
AA1029
  Potency: inactive
AS120
  Potency: inactive
ATS189
  Potency: inactive
C2A
  Potency: inactive
CP185
  Potency: inactive

## Clc1ccc2nsnc2c1NC1=NCCN1
[2]; [6]
  activity, negative = inhibition: 6.78% (inactive)
[2]; [7]
  activity, negative = inhibition: -11.1% (inactive)
3D7
  Potency: inactive
7G8
  Potency: inactive
AA1029
  Potency: inactive
AS120
  Potency: inactive
ATS189
  Potency: inactive
ATS95
  Potency: inactive
C2A
  Potency: inactive
CP185
  Potency: inactive

## Cc1ccc(C(=O)Nc2ccc(S(=O)(=O)O)c3cc(S(=O)(=O)O)cc(S(=O)(=O)O)c23)cc1NC(=O)c1cccc(NC(=O)Nc2cccc(C(=O)Nc3cc(C(=O)Nc4ccc(S(=O)(=O)O)c5cc(S(=O)(=O)O)cc(S(=O)(=O)O)c45)ccc3C)c2)c1
[1]; [3]
  z-score: 0.0489
[1]; [4]
  z-score: -1.39
[1]; [5]
  z-score: -0.47
3D7
  Potency: inactive
7G8
  Potency: inactive
ATS189
  Potency: inactive
C2A
  Potency: inactive
CP185
  Potency: inactive

## CN(C)c1nc(N(C)C)nc(N(C)C)n1
[2]; [8]
  activity, negative = inhibition: 7.93% (inactive)
[2]; [9]
  activity, negative = inhibition: -1.03% (inactive)
3D7
  Potency: inactive
7G8
  Potency: inactive
AA1029
  Potency: inactive
AS120
  Potency: inactive
ATS189
  Potency: inactive
ATS95
  Potency: inactive
C2A
  Potency: inactive
CP185
  Potency: inactive

## Nc1c2c(nc3ccccc13)CCCC2
[1]; [3]
  z-score: 1.01
[1]; [4]
  z-score: 0.33
[1]; [5]
  z-score: 1.46
C2A
  Potency: inactive

## O=c1c(-c2ccc(O)cc2)coc2cc(O)cc(O)c12
[2]; [6]
  activity, negative = inhibition: -2.63% (inactive)
[2]; [7]
  activity, negative = inhibition: -14.6% (inactive)
3D7
  Potency: inactive
7G8
  Potency: inactive
AA1029
  Potency: inactive
AS120
  Potency: inactive
ATS189
  Potency: inactive
ATS95
  Potency: inactive
C2A
  Potency: inactive
CP185
  Potency: inactive

## Cc1cc(C(C)(C)C)cc(C)c1CC1=NCCN1
[2]; [8]
  activity, negative = inhibition: -3.52% (inactive)
[2]; [9]
  activity, negative = inhibition: -6.56% (inactive)
3D7
  Potency: inactive
7G8
  Potency: inactive
AA1029
  Potency: inactive
AS120
  Potency: inactive
ATS189
  Potency: inactive
ATS95
  Potency: inactive
C2A
  Potency: inactive
CP185
  Potency: inactive

## CS(=O)(=O)CCNCc1ccc(-c2ccc3ncnc(Nc4ccc(OCc5cccc(F)c5)c(Cl)c4)c3c2)o1
[2]; [6]
  activity, negative = inhibition: 6.38% (inactive)
[2]; [7]
  activity, negative = inhibition: -5.13% (inactive)
3D7
  Potency: inactive
7G8
  Potency: inactive
AA1029
  Potency: inactive
AS120
  Potency: inactive
ATS189
  Potency: inactive
ATS95
  Potency: inactive
C2A
  Potency: inactive
CP185
  Potency: inactive

## O=C1N(c2ccccc2)c2ccccc2C1(Cc1ccncc1)Cc1ccncc1
[2]; [6]
  activity, negative = inhibition: 1.98% (inactive)
[2]; [7]
  activity, negative = inhibition: -9.11% (inactive)
3D7
  Potency: inactive
7G8
  Potency: 8.91 µM (active)
AA1029
  Potency: inactive
AS120
  Potency: inactive
ATS189
  Potency: inactive
ATS95
  Potency: inactive
C2A
  Potency: inactive
CP185
  Potency: inactive

## OCCN1CCN(CCCN2c3ccccc3Sc3ccc(C(F)(F)F)cc32)CC1
[2]; parasite line A
  Potency: 7.08 µM (active)
[2]; parasite line B
  Potency: 10 µM (active)
3D7
  Potency: 7.08 µM (active)
7G8
  Potency: 3.16 µM (active)
AA1029
  Potency: 12.6 µM (active)
AS120
  Potency: 10 µM (active)
ATS189
  Potency: 8.91 µM (active)
ATS95
  Potency: 11.2 µM (active)
C2A
  Potency: 12.6 µM (active)
CP185
  Potency: 11.2 µM (active)

## Cc1cn([C@H]2C[C@H](N=[N+]=[N-])[C@@H](CO)O2)c(=O)[nH]c1=O
[2]; [6]
  activity, negative = inhibition: -7.84% (inactive)
[2]; [7]
  activity, negative = inhibition: 9.23% (inactive)
3D7
  Potency: inactive
7G8
  Potency: inactive
AA1029
  Potency: inactive
AS120
  Potency: inactive
ATS189
  Potency: inactive
ATS95
  Potency: inactive
C2A
  Potency: inactive
CP185
  Potency: inactive

## CCCNCC(O)COc1ccccc1C(=O)CCc1ccccc1 (stereo not given)
[2]; parasite line A
  Potency: 1 µM (active)
[2]; parasite line B
  Potency: 0.355 µM (active)
3D7
  Potency: 2 µM (active)
7G8
  Potency: 0.251 µM (active)
AA1029
  Potency: 0.631 µM (active)
AS120
  Potency: 0.316 µM (active)
ATS189
  Potency: 0.891 µM (active)
ATS95
  Potency: 0.631 µM (active)
C2A
  Potency: 1.78 µM (active)
CP185
  Potency: 1.26 µM (active)

## Clc1ccc2c(c1)C(N1CCNCC1)=Nc1ccccc1O2
[1]; [3]
  z-score: 0.826
[1]; [4]
  z-score: 0.445
[1]; [5]
  z-score: 0.654
[2]; [6]
  activity, negative = inhibition: -18.9% (inactive)
3D7
  Potency: inactive
C2A
  Potency: inactive
CP185
  Potency: inactive

## CN1CCC(=C2c3ccccc3CC(=O)c3sccc32)CC1
[2]; parasite line A
  Potency: 5.01 µM (active)
7G8
  Potency: 11.2 µM (active)
ATS95
  Potency: 11.2 µM (active)

## CN(C)CCCN1c2ccccc2CCc2ccc(Cl)cc21
[2]; [6]
  activity, negative = inhibition: -15.4% (inactive)
[2]; [7]
  activity, negative = inhibition: -29.1% (inactive)
3D7
  Potency: inactive
7G8
  Potency: 5.01 µM (active)
C2A
  Potency: inactive
CP185
  Potency: inactive

## Nc1nnc(-c2cccc(Cl)c2Cl)c(N)n1
[2]; [6]
  activity, negative = inhibition: -17% (inactive)
[2]; [7]
  activity, negative = inhibition: -20% (inactive)
3D7
  Potency: inactive
7G8
  Potency: inactive
AA1029
  Potency: inactive
AS120
  Potency: inactive
ATS189
  Potency: inactive
ATS95
  Potency: inactive
C2A
  Potency: inactive
CP185
  Potency: inactive
